Only some compounds are listed: those with a hit (about 4.6% of all), similar ones and a draw of the others.
Peg3 prom inh = Peg3 promoter activity inhibition | HeLa PEG-Prom luciferase reporter, luminescence, overnight | inhibition, % at 20 µM | 360,000 compounds, 1.7% hits;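 active means inhibition of at least 50% at 20 µM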
HIF-2a inh = blocks HIF-2a reporter activity | 360,000 compounds, 0.72% hits | 786-0 RCC cells HIF-2a reporter, luciferase luminescence, overnight | inhibition, % at 18.8 µM | AID 624352;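 active means inhibition of the luminescence signal of 40% or more relative to plate controls, in a single-dose primary screen at 18.75 µM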
KKLEB cytotox = reduces viability of KKLEB cystic fibrosis airway cells | KKLEB CF airway cells viability, ATPlite luminescence, overnight; hits give low values; cells stimulated with P. aeruginosa culture filtrate | activity change (cytotoxicity), % at 5 µM | 360,000 compounds, 0.36% hits;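 active means corrected activity change at or below -50% at 5 µM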
CF NFkB block = inhibitors of cystic fibrosis induced NF-kB. KKLEB NF-kB-GFP reporter, PAF-induced, GFP fluorescence overnight. inhibition, % at 5 µM. 360,000 compounds, 0.86% hits;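 active means at least 50% inhibition at 5 µM, scaled per plate between neutral and stimulator controls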;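 further: PAF is a Pseudomonas aeruginosa culture filtrate used as stimulus; plate controls were PAF-stimulated DMSO wells for no effect and unstimulated DMSO wells for full effect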
Mdm2-MdmX inh = disrupts the human Mdm2-MdmX interaction | SaOS-2 split-luciferase Mdm2/MdmX complementation, luminescence | inhibition, % at 8 µM | O15151+Q00987 | 330,000 compounds, 3% hits;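 active means inhibition of at least 50% at 8 µM in the primary screen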
ABHD5 PLIN5 PPI = inhibitors of human ABHD5-perilipin-5 interaction; inhibition, % at 4 µM; Split G. princeps luciferase complementation, luminescence, 4 h; Q00G26+Q8WTS1; 360,000 compounds, 0.78% hits;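 active means inhibition above the mean inhibition across every tested compound plus 3 SD, cut at about 22% in these data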;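 further: 0% = DMSO only wells and the 100% control is not disclosed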
ABHD5 PLIN5 conf = ABHD5-PLIN5 interaction inhibition, confirmed | biochemical ABHD5-PLIN5 interaction, luminescence | 2,200 compounds, 67% hits | AID 651612 | inhibition, % at 4 µM | shares compounds with ABHD5 PLIN5 PPI; in the data active means inhibition above about 23%;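 further: 0% = DMSO vehicle wells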
HNF4 counter = counter-screen for ABHD5-PLIN5 inhibitors: HNF4 split-luciferase. shares compounds with ABHD5 PLIN5 PPI. HNF4 dimerization, luminescence, biochemical. inhibition, % at 4 µM. 2,200 compounds, 77% hits;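 active means mean inhibition across replicate wells exceeding the computed hit threshold, cut at about 13% in these data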;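 further: light from luciferase halves that rejoin when HNF4 fusion proteins dimerize; 0% = DMSO only wells and the 100% control is not given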
Target sequence (P41235 whole entry, looked up, the tested form may be a part): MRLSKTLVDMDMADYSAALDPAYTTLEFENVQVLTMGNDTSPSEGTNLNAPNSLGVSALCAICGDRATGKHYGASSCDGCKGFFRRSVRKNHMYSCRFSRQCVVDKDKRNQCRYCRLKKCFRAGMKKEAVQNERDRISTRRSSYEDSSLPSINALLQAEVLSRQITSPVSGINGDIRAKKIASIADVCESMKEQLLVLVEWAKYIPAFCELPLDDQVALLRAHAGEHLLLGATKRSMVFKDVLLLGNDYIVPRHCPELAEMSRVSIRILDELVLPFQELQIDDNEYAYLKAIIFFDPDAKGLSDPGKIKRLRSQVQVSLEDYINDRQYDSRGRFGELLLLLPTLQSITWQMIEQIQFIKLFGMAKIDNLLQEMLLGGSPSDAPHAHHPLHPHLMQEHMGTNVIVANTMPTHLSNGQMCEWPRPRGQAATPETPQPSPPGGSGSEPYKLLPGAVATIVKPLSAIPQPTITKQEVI
* hit, by the source's call; . = not tested or not shown.

SMILES	Peg3 prom inh	HIF-2a inh	KKLEB cytotox	CF NFkB block	Mdm2-MdmX inh	ABHD5 PLIN5 PPI	ABHD5 PLIN5 conf	HNF4 counter
CN(Cc1ccc(Br)s1)C(=O)CNC(=O)c1ccc2c(c1)OCO2	-1	-5	-4	2	5	-3	.	.
Cc1ccc2nc(N(CCCN(C)C)C(=O)COc3ccc(Cl)cc3)sc2c1	-45	-13	-2	3	0	26*	16	0
Cc1ccc(S(=O)(=O)N2C[C@H]3n4c(=O)ccc(=O)n4C[C@H](OC(=O)Nc4cccs4)[C@@]3(O)C2)cc1	-9	16	-9	19	.	35*	58*	34*
COc1cc(NC(=O)C2=C(N3CCOCC3)/C(=C/c3ccc(Cl)cc3)CC2)cc(OC)c1OC	-6	18	-7	20	8	9	.	.
CCOC(=O)c1cnc(-n2nc(C)cc2C)nc1NC	-65	-55	2	3	-3	2	.	.
CC[C@@H](C)[C@@H]1CN([C@@H](CN2CCC[C@H]2CN2C(N)=NC[C@@H]2Cc2ccccc2)C(C)C)C(=N)N1CCCC1CCCC1	-7	10	-1	-18	4	28*	10	5
O=C(N/N=C(\c1ccccc1)c1cccnc1)c1ccc(O)cc1	15	-4	12	-10	13	4	.	.
O=C(COC(=O)/C=C/c1ccc(Br)o1)NCCCN1CCCC1=O	3	14	-1	-6	5	6	.	.
CCOC(=O)c1c(NC(C)=O)sc2c1CCC(C=O)=C2Sc1ccccc1	99*	27	-9	-13	24	65*	76*	17*
O=C(Cn1nc2ccccc2n1)N/N=C/c1cc([N+](=O)[O-])ccc1O	18	11	7	26	3	6	.	.
COc1ccc(C(=O)/C=C2/C(=O)Nc3ccccc32)cc1	32	37	-5	-16	43	36*	72*	85*
COc1ccc(NC(=O)C(c2ccc(OC)cc2)n2c(=O)c(-c3ccco3)nc3ccccc32)cc1 (stereo not drawn)	.	-27	.	.	.	42*	39*	5
CC(C)(C)c1ccc(/C=C/C(=O)c2ccc(NC3=NCCCS3)cc2)cc1	-13	2	-2	24	18	50*	57*	38*
CCCCCCCCCc1conc1C(=O)/C=C/c1ccco1	.	6	.	.	.	25*	26*	21*
CCOC(=O)N1CCN(S(=O)(=O)c2ccc(C(=O)NNc3nc4ccc(Cl)cc4s3)cc2)CC1	45	26	13	10	34	3	.	.
COc1ccc(C(C(=O)Nc2ccc3c(c2)OCCO3)n2c(=O)c(-c3ccco3)nc3ccccc32)cc1 (stereo not drawn)	.	-54	.	.	.	78*	38*	2
O=C(/C=C/c1ccc(OCc2ccccc2)c(OCc2ccccc2)c1)c1cccnc1	37	26	-6	-10	44	26*	87*	78*
CC(=O)/C=C/c1ccc2ccccc2n1	103*	34	-10	33	44	85*	84*	91*
COc1cc2ccc(NC(C)=O)cc2cc1OC	-10	-14	-2	24	.	0	.	.
COc1ccc(NC(=O)C2CCCN(CCCc3ccccc3)C2)cc1OCC(C)C (stereo not drawn)	31	22	-9	15	46	39*	22*	15*
CCc1ccc(/C=N/NC(=O)c2cc(-c3ccccc3OC)nc3ccccc23)s1	25	11	7	-20	24	5	.	.
COc1ccc(/C=N/n2c(=O)[nH]c3c([nH]c4ccc(Cl)cc43)c2=O)cc1CN1CCCCC1	-6	9	13	-12	-6	14	.	.
N#CC/C(N)=N/Nc1nc2ccccc2nc1Cc1ccccc1	37	32	1	3	36	-4	.	.
COc1cc(/C=N/Nc2ccc(Cl)c(C(=O)O)c2)ccc1OC(=O)c1ccccc1F	-9	-4	-2	-8	5	1	.	.
O=C(Nc1ccc2c(c1)OCCO2)C(c1ccccc1F)n1c(=O)c(-c2ccco2)nc2ccccc21 (stereo not drawn)	.	-13	.	.	.	26*	32*	10
SMILES	Peg3 prom inh	HIF-2a inh	KKLEB cytotox	CF NFkB block	Mdm2-MdmX inh	ABHD5 PLIN5 PPI	ABHD5 PLIN5 conf	HNF4 counter
Cc1[nH]nc(C(F)(F)F)c1N=NN1CCOCC1	23	18	2	-24	.	50*	41*	76*
CCc1cc(-c2nnn(CCC3COCCO3)c2C(C)(C)O)ccc1-c1cn(CCc2c[nH]c3ccccc23)nn1 (stereo not drawn)	31	22	0	-15	.	-2	.	.
O=C(/C=C/c1cccc([N+](=O)[O-])c1)c1ccc([N+](=O)[O-])o1	100*	44*	-89*	97*	.	72*	105*	111*
Cc1ccc2sc(N(CCCN(C)C)C(=O)CN3C(=O)c4ccccc4C3=O)nc2c1C	-27	9	-5	2	20	31*	23*	.
COc1ccccc1N1CCN(C(=O)C2CCC(CNS(=O)(=O)c3ccc(NC(C)=O)cc3)CC2)CC1 (stereo not drawn)	3	21	-7	7	23	6	.	.
O=c1[nH][nH]c2c1[C@H](c1ccc(F)cc1)O[C@H](CCc1ccccc1)C2	.	15	.	.	.	27*	15	36*
CCOC(=O)c1c(CSC(=N)N)n(-c2ccccc2)c2cc(Br)c(OC(C)=O)cc12	31	6	15	16	25	32*	29*	30*
O=C(NC1CCCC1)C(c1ccccn1)N(Cc1ccc(F)cc1)C(=O)c1csnn1 (stereo not drawn)	4	8	14	-8	-16	3	.	.
CCOC(=O)N1CCN(S(=O)(=O)c2ccc(C(=O)Nc3nnc(C4CC4)o3)cc2)CC1	-4	16	-5	-9	9	-4	.	.
O=C1CC(c2ccccc2)CC(=O)C1CS(=O)(=O)c1ccccc1 (stereo not drawn)	-3	19	3	8	3	34*	48*	105*
COc1ccc(NC(=O)c2cc(-c3cc(F)ccc3OC(C)C)n[nH]2)cc1OC	5	1	-7	-11	.	-1	.	.
CC(=O)c1ccc(OCCCC(=O)N(CCC2=CCCCC2)c2c(N)n(Cc3ccccc3)c(=O)[nH]c2=O)cc1	6	20	10	-25	-2	-1	.	.
COc1ccc(NC(=O)C(c2ccnc3ccccc23)n2c(=O)c(-c3ccco3)nc3ccccc32)cc1 (stereo not drawn)	.	-2	.	.	.	36*	25*	6
Cc1cc(-c2ccc(C)c(S(=O)(=O)NCC3CCN(Cc4ccc(F)cc4)CC3)c2)on1	18	6	-28	-23	30	8	.	.
CCOC(=O)c1ccc(NC(=O)Nc2ccc(Cl)cn2)cc1	9	9	-1	12	-15	0	.	.

Screening results as filed in PubChem.
